Compound activity: PubChem BioAssay, several laboratories
Mtb RmlCD inh: M. tuberculosis RmlC/RmlD coupled enzyme inhibitors, primary screen, biochemical, compound mixtures, 384-well, from 1536-well plates; AID 1533, 2009; RmlC+RmlD coupled enzyme assay, percent inhibition; primary screen in compound mixtures; inhibition, % at 3.6 µM; 160,000 tested, 0.03% active; in the data active means inhibition mostly above about 34%, no sharp cut-off
RecA intein inh: Mtb RecA intein splicing inhibitors, primary screen, biochemical, fluorescence, HTS | 290,000 tested, 0.75% active | cell-free RecA intein splicing | inhibition, % (test concentration not listed); in the data active means inhibition above about 30%;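 further: 0% = vehicle wells and 100% = reference inhibitor control wells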
Target sequence (P9WHJ3 whole entry, looked up): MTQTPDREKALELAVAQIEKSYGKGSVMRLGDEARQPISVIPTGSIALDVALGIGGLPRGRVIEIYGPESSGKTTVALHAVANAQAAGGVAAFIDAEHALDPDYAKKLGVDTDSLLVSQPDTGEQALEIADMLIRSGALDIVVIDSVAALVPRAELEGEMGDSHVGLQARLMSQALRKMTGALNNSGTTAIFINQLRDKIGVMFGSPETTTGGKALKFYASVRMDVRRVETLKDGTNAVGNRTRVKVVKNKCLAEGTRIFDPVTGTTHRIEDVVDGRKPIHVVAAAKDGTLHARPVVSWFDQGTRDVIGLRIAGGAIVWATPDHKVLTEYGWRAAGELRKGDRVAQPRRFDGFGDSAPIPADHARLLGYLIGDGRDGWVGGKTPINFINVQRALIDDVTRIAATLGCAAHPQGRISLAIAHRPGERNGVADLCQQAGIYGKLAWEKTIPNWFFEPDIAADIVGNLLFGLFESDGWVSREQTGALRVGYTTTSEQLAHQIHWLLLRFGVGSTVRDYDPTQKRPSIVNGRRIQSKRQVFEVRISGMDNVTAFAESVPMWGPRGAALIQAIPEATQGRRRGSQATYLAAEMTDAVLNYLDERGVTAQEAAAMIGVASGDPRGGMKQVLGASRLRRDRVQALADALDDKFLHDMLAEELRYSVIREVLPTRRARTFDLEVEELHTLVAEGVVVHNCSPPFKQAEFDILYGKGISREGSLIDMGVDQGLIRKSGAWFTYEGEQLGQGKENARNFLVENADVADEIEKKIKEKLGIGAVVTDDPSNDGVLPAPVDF
The depositor's hits bear a star; . = no result given. In the library only some 0.77% were active in any assay of this set; here they are far more common.

SMILES	Mtb RmlCD inh	RecA intein inh
CC(=O)Nc1ccc(S(=O)(=O)N/N=C/c2ccc(C)o2)cc1	.	-1
O=S(=O)(c1ccc(N2CC=C(c3ccccc3)CC2)nc1)N1CCCC1	8	6
CCOC(=O)CCCc1sc(N)nc1-c1[nH]c(=O)[nH]c1C	4	-2
N#CC1=C(N)C(C#N)(C#N)C(c2cccnc2)C2CC(c3ccccc3)CC=C12 (stereo not given)	-8	17
C=C(C)CNC(=S)N/N=C/c1ccc(N2CCOCC2)cc1	-9	1
O=c1oc2c(CN3CCOCC3)c(O)ccc2c2c1CCCC2	44*	-33
CCCC[n+]1ccn(C2=C([O-])c3ccccc3C(=O)/C2=N\S(=O)(=O)c2ccccc2)c1	15	4
CC1=C(C(=O)NCc2ccccc2)C(c2cc(Br)cc(Br)c2OC(C)C)NC(=O)N1 (stereo not given)	.	0
CC(=O)c1ccc(Sc2nnnn2-c2ccccc2)c([N+](=O)[O-])c1	.	31*
CCOC(=S)SCC(=O)Nc1nc(-c2ccccc2)cs1	24	43*
N#CC(C#N)=NNc1ccc(S(N)(=O)=O)cc1	3	10
C=CCN1C(=O)NC(c2ccc(OC)cc2)(C(F)(F)F)S/C1=C(\C#N)c1nnc(N2CCOCC2)n1-c1ccccc1 (stereo not given)	-9	43*
O=C(Nc1cccc(Br)c1)c1ccc(CN2CCc3ccccc3C2)cc1	.	7
Cc1cc(C)c(C2C(C#N)=C(N)Oc3n[nH]c(C)c32)cc1CN1CCOCC1 (stereo not given)	9	-2
CC(C)(Oc1ccc(Cl)cc1)C(=O)NC1CC1	.	-4
O=C(Cn1ncc2c3ccccc3n(Cc3ccc(F)cc3)c2c1=O)N1CCN(c2ncccn2)CC1	-8	4
O=C1/C(=C\c2ccc(O)c(O)c2)SC(=S)N1Cc1ccccc1	.	23
COc1ccc([N+](=O)[O-])cc1NC(=O)C(C)N(C)Cc1cccc(OC)c1OC (stereo not given)	.	-2
O=C(COC(=O)Cc1c[nH]c2ccccc12)NC1CCS(=O)(=O)C1 (stereo not given)	.	-2
Cc1ccc(C)c(-n2nnnc2Sc2nnnn2-c2ccccc2)c1	10	71*
c1ccc(COC2CCCN(Cc3nc(-c4cnccn4)no3)C2)cc1 (stereo not given)	-6	0
O=C(O)c1nccnc1C(=O)NCCc1c[nH]c2ccccc12	4	-1
O=C1CCC(=O)N1Cc1c(Cl)cccc1Cl	.	2
O=C(Cc1ccccn1)c1ccc(Cl)cc1	.	1
O=C(CCl)Nc1c2c(nn1-c1ccccc1)CSC2	.	35*
SMILES	Mtb RmlCD inh	RecA intein inh
COc1ccc(-c2ccnc3c(C#N)cnn23)cc1	44*	-17
Cc1ccc(-c2nc(Nc3cccc(O)c3)c3ccccc3n2)cc1	.	4
N#C/C(=C\c1ccc(O)c([N+](=O)[O-])c1)C(=O)NCc1ccccc1	-4	4
CCc1[nH]nc2c1C(c1ccc(C)o1)C(C#N)=C(N)O2 (stereo not given)	.	49*
CC(C)C1CC(CCN)(c2ccccc2)CCO1 (stereo not given)	-2	2
Cc1ccc2c(c1)c1ncnc(N3CCOCC3)c1n2C	96*	-3
O=[N+]([O-])C(/C=C(\Cl)[N+](=O)[O-])=C1N(Cc2ccc(Cl)nc2)CCN1Cc1ccc(Cl)nc1	.	61*
Cc1ccc(C2C(C#N)=C(N)Oc3nc(-c4ccccc4)[nH]c32)o1 (stereo not given)	4	89*
Cc1cc(O)c(C(C[N+](=O)[O-])c2ccc(Cl)cc2)c(=O)o1 (stereo not given)	.	2
Cc1ccc(C)c(-n2c3nc(=O)n(C)c(=O)c-3cc3ccccc32)c1	13	-178
O=C(c1cn[nH]c1)N1CCc2c([nH]c3ccccc23)C1c1c(F)cccc1Cl (stereo not given)	-7	-2
CCOc1cc(/C=C2\C(=N)N3N=C(S(=O)(=O)CC)SC3=NC2=O)ccc1OC(=O)c1ccco1	.	31*
c1ccc(-c2nc(Sc3ncnc4c3cnn4-c3ccccc3)n[nH]2)cc1	-1	32*
CC1CCC(C(C)C)C(OC(=O)Cn2c(COc3ccccc3)[n+](C)c3ccccc32)C1 (stereo not given)	-13	15
Cc1[nH]n(-c2ccccc2)c(=O)c1/C=N/N1CCOCC1	-3	46*
Cc1cccc(N2CC(C(=O)OCC(=O)c3ccc(OC(=O)c4cccs4)cc3)CC2=O)c1C (stereo not given)	1	36*
CC1=NN(c2ccccc2)C(=O)C1c1ccccc1 (stereo not given)	-12	-5
O=C(Nc1ccc(F)cc1)c1nc(S(=O)(=O)Cc2ccccc2)ncc1Cl	.	1
O=C(CSc1n[nH]c(=O)[nH]c1=O)Nc1ccccc1C(=O)c1ccccc1	14	0
CC1=NN(c2nc(-c3ccc(Cl)cc3)cs2)C(=O)C1	-11	26
O=[N+]([O-])c1ccc(Oc2cccc(F)c2)c2ccncc12	.	73*
COc1ccc(S(=O)(=O)N(CCCN2CCOCC2)Cc2cccc(OC)c2OC)cc1	-1	-7
O=C(CSc1ccc(-c2ccc(F)cc2)nn1)NCCc1ccccc1	-11	-1
CC(=O)Nc1ccccc1OCc1nnc(-c2ccccc2Cl)o1	.	0
CC(=O)Nc1ccc(NC2=C/C(=N/S(=O)(=O)c3cccs3)c3ccccc3C2=O)cc1	6	.
SMILES	Mtb RmlCD inh	RecA intein inh
Cc1ccc2nc(Cl)c3nnnn3c2c1	46	79*
O=C(c1ccco1)N1CCN(c2nc(C3CC3)nc3sc4c(c23)CCCC4)CC1	92	38*
CN1CCN(C(c2cccnc2)c2ccc3cccnc3c2O)CC1 (stereo not given)	-4	6
N#CC1=C(SCC(=O)Nc2nccs2)NC(=O)CC1c1ccccc1 (stereo not given)	2	-2
COC(=O)CN(c1cccc(OC)c1)S(C)(=O)=O	.	2
CC1(OC(=O)C2CCCC2)C(=O)C=C2C=C(c3ccsc3)N(C3CCCCC3)C=C2C1=O (stereo not given)	.	5
COc1ccc(-n2c(C)cc(C(=O)CCl)c2C)cc1	6	34*
O=C(CCC(=O)N1CCOc2ccc(Cl)cc21)NCCCN1CCC(Cc2ccccc2)CC1	.	1
CC(C)c1[nH]nc2c1C(C(C)C)C(C#N)=C(N)O2 (stereo not given)	-7	6
O=S(=O)(c1ccc(C2CCCCC2)cc1)N1CCOCC1	.	-1
CCc1ccc(NC(=O)COC(=O)/C=C/c2c(C)nn(C3CCS(=O)(=O)C3)c2Cl)cc1 (stereo not given)	-6	2
CCc1nc(C)cn1S(=O)(=O)c1ccc([N+](=O)[O-])cc1	-10	-1
OCC[C@@H]1C[C@@H](O)[C@H](O)[C@@]2(Cc3ccccc3CO2)O1	.	-3
Cn1c(=O)c([N+](=O)[O-])c(NCc2ccccc2Cl)c2ccccc21	2	4
CC(C)c1[nH]nc2c1C(Cc1ccccc1)C(C#N)=C(N)O2 (stereo not given)	-7	53*
CC(=O)C1=C(O)C(=O)N(CCc2ccccc2)C1c1ccccc1[N+](=O)[O-] (stereo not given)	0	-2
O=C(O)CN1C(=O)/C(=C\c2cc([N+](=O)[O-])ccc2OCc2ccccc2Cl)SC1=S	.	26
c1ccc2sc(Sc3ncnc4sccc34)nc2c1	-10	.
Cc1nn(C)c(C)c1NC(=O)CCl	-6	-2
O=C1C=C(NCc2ccc(Cl)c(Cl)c2)C2(CCCCC2)O1	12	7
CN(C(=O)c1cccc(COc2ccc(Cl)cc2Cl)c1)c1ccccc1	.	35*
CCCCCCOc1ccc(C(=O)n2cnc(N)n2)cc1	.	54*
Cc1[nH]n(-c2ccccc2)c(=O)c1C(c1ccccc1[N+](=O)[O-])C(C#N)C#N (stereo not given)	.	64*
O=C(NCc1cccnc1)/C(=C/c1ccc(-c2ccc(Cl)cc2)o1)S(=O)(=O)c1ccccc1	22	35*
CCN(CC)CCCC(C)Nc1c2ccc(Cl)cc2nc2ccc(OC)cc12 (stereo not given)	23	.
N#CC1=C(N)Oc2n[nH]c(-c3cccs3)c2C1c1ccncc1 (stereo not given)	5	60*
COC(=O)CC1=NN(c2ccc(OC)cc2)C(=O)C1	.	72*
